Screening data deposited in PubChem by National Center for Advancing Translational Sciences (NCATS).
Shiga inhibitor: blocks Shiga toxin action in Vero cells; inhibition, % at 38.7 µM; 290,000 compounds, 9.2% hits; Vero cells, Shiga toxin protein synthesis inhibition reporter; in the data active = inhibition mostly above about 28%, no sharp cut-off; inactive = mostly below about 43%
NS1 inh: inhibitors of influenza NS1 protein function | Potency, µM (titrated, usually from 46.1 µM) | 270,000 compounds, 0.4% hits | AID 2326; calls by dose curve; note: actives are rising curves; nearly all actives have a fitted effect of over 50% in size
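In this qHTS, NS1 from influenza A is expressed in budding yeast, where it slows growth. Cells are switched from glucose to 2% galactose medium (pH 6.0, -URA), treated with compound, and growth recovery is read at OD600.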
Cycloheximide cs: counter-screen for Shiga toxin inhibitors: cycloheximide protein synthesis inhibition | AID 2314 | 300,000 compounds, 12% hits | max response, % | cell reporter, cycloheximide protein synthesis inhibition counterscreen; in the data active = max response mostly above about 13%, no sharp cut-off; inactive = mostly below about 14%; note: read at 38.3 µM for the half of the compounds with a filed dose
Pf growth 96h: P. falciparum growth inhibition at 96 hour, primary screen for plastid delayed-death inhibitors; P. falciparum luciferase reporter growth, 96 h; Potency, µM (highest dose often 28.7 µM), usual class: inhibitors; 320,000 compounds, 6.9% hits; AID 504834
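96 h incubation, 37 C, 5% CO2, of luciferase-reporter P. falciparum-infected RBCs (2% hematocrit, 0.05% parasitemia final) with test compounds; endpoint luminescence.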
Pf growth 48h: inhibits P. falciparum growth in the first generation, 48 h | 310,000 compounds, 5.9% hits | Potency, µM (titrated, usually from 28.7 µM), usual class: inhibitors | AID 504832 | P. falciparum luciferase growth in erythrocytes, 48 h
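In quantitative HTS format, infected erythrocytes bearing luciferase-reporter parasites were treated for a single generation at 37 C. Luminescence after adding detection reagent served as the growth measure.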
Hits are given with their value. Only some compounds are listed: those with a hit (about 21% of all), similar ones and a draw of the others. Unless noted, calls come from the whole dose curve; as a rule, active = well fitted inhibition curve with a large enough effect; inconclusive = small, poorly fitted or top-dose-only effect, or another doubt; inactive = no such curve, though single readings can be large or run the other way.

What do the screens show for `O=C(CCCOc1ccccc1)N1CCN(C(=O)c2ccco2)CC1`?
Shiga inhibitor: 88; NS1 inh: inactive; Cycloheximide cs: 21; Pf growth 48h: inactive

What do the screens show for `COc1ccc(Cl)cc1C(=O)Nc1ccc2c(c1)OCO2`?
Shiga inhibitor: 87; NS1 inh: inactive; Cycloheximide cs: 44; Pf growth 48h: inactive

Results for O=C(NC(=S)NCc1ccccc1)c1ccc2c(c1)OCO2 ?
Shiga inhibitor: inactive; NS1 inh: inactive; Cycloheximide cs: 19; Pf growth 96h: inactive; Pf growth 48h: inactive

How did Cc1cc(S(=O)(=O)n2[nH]c(=O)c(CCO)c2C)c(Cl)cc1Cl do in these assays?
Shiga inhibitor: inactive; NS1 inh: inactive; Cycloheximide cs: inactive; Pf growth 96h: inactive; Pf growth 48h: inactive

How did O=C(Nc1ccc(F)cc1)c1cc2cc(Cl)ccc2[nH]1 do in these assays?
Shiga inhibitor: 32; NS1 inh: inactive; Cycloheximide cs: 16; Pf growth 96h: inactive

What do the screens show for `Cc1ccsc1C(=O)OCC(=O)NCCC1=CCCCC1`?
Shiga inhibitor: inactive; NS1 inh: inactive; Cycloheximide cs: 21.7; Pf growth 96h: inactive; Pf growth 48h: inactive

What do the screens show for `CC(C)CNS(=O)(=O)c1ccc(S(=O)(=O)N2CCN(CCC#N)CC2)cc1`?
Shiga inhibitor: inactive; NS1 inh: inactive; Cycloheximide cs: inactive; Pf growth 96h: inactive; Pf growth 48h: inactive

How did O=C(Nc1cnc2ccccc2c1)c1cccnc1 do in these assays?
Shiga inhibitor: inactive; NS1 inh: inactive; Cycloheximide cs: 23; Pf growth 96h: inactive

How did O=C(COc1ccc(-c2ccccc2)cc1)Nc1cccnc1 do in these assays?
Pf growth 96h: inactive; Pf growth 48h: inactive

Results for COc1ccc(CN(C)C(=O)CCCNC(=O)c2ccc(Cl)cc2)cc1 ?
Shiga inhibitor: inactive; NS1 inh: inactive; Cycloheximide cs: inactive; Pf growth 96h: inconclusive; Pf growth 48h: inactive

What do the screens show for `CC1=NN(c2nc(-c3ccc(C)cc3)cs2)C(=O)C1N=Nc1ccc(C(N)=O)cc1` (centres undefined)?
Shiga inhibitor: inactive; Cycloheximide cs: 15; Pf growth 96h: inactive; Pf growth 48h: inactive

Results for COc1cc(C)ccc1OCCOc1c(C)cccc1Cl ?
Shiga inhibitor: 57; NS1 inh: inactive; Cycloheximide cs: 24; Pf growth 96h: inactive; Pf growth 48h: inactive

How did C=CCC1(CC=C)CCCN1C(=O)c1cc(COc2ccccc2SC)on1 do in these assays?
Shiga inhibitor: inactive; NS1 inh: inactive; Cycloheximide cs: inactive; Pf growth 96h: inactive; Pf growth 48h: 15µM

What do the screens show for `CC(C)CCNC(=O)COC(=O)c1cc(Br)c(Br)s1`?
Shiga inhibitor: inactive; Cycloheximide cs: inactive; Pf growth 96h: inactive; Pf growth 48h: inactive

How did CC1CN(C(=O)c2ccc(NS(=O)(=O)c3ccc(C(C)(C)C)cc3)cc2)CC(C)O1 (centres undefined) do in these assays?
Shiga inhibitor: inactive; NS1 inh: inactive; Cycloheximide cs: inactive; Pf growth 96h: inconclusive; Pf growth 48h: inconclusive

How did O=C(O)CCNC(=O)/C(=C/c1ccco1)NC(=O)c1ccco1 do in these assays?
NS1 inh: inactive; Cycloheximide cs: inactive; Pf growth 96h: inconclusive; Pf growth 48h: inactive

How did CCOc1ccccc1-c1c2cc(O)c(=O)cc-2oc2cc(O)c(O)cc12 do in these assays?
Shiga inhibitor: inactive; NS1 inh: inconclusive; Cycloheximide cs: inactive; Pf growth 96h: inactive; Pf growth 48h: 13.1µM

How did O=C(O)CSc1ccc([N+](=O)[O-])cc1[N+](=O)[O-] do in these assays?
NS1 inh: inactive

What do the screens show for `Nc1ccc(C(=O)OCc2nc3cc4ccccc4cc3[nH]2)cc1`?
Shiga inhibitor: 48; Cycloheximide cs: inactive; Pf growth 96h: inactive; Pf growth 48h: inactive

How did CCOC(=O)NC(c1ccc(C(C)C)cc1)C(Cl)(Cl)Cl (centres undefined) do in these assays?
Shiga inhibitor: inactive; NS1 inh: inactive; Cycloheximide cs: inactive; Pf growth 96h: inconclusive; Pf growth 48h: inconclusive

Results for N#CCN1CCC2(O)CCCCC2C1c1ccc2c(c1)OCO2 (centres undefined) ?
Shiga inhibitor: inactive; NS1 inh: inactive; Cycloheximide cs: inactive; Pf growth 96h: inactive; Pf growth 48h: inconclusive

Results for CC(C)(C)C(Cn1ccnc1)NC(=O)c1ccc2nc(C3CC3)oc2c1 (centres undefined) ?
Shiga inhibitor: inactive; NS1 inh: inactive; Cycloheximide cs: inactive; Pf growth 96h: inconclusive; Pf growth 48h: inconclusive

How did Cc1cc2ccccc2n1CCNC(=O)c1ccc(Br)o1 do in these assays?
Shiga inhibitor: 28; NS1 inh: inactive; Cycloheximide cs: 19; Pf growth 96h: inconclusive; Pf growth 48h: inconclusive

Results for CC(=O)c1ccc(-c2ccc(C(=O)N3CCC(C(N)=O)CC3)o2)cc1 ?
Pf growth 96h: inactive; Pf growth 48h: inactive

What do the screens show for `CCOc1ccccc1N(CC(=O)NC1CCCCC1)S(C)(=O)=O`?
Shiga inhibitor: inactive; NS1 inh: inactive; Cycloheximide cs: inactive; Pf growth 48h: inconclusive

What do the screens show for `Cc1nn(-c2ccccn2)c2nc(-c3cccs3)cc(C(=O)NCc3ccco3)c12`?
Shiga inhibitor: inactive; NS1 inh: inactive; Cycloheximide cs: 19; Pf growth 96h: 10µM

Results for CN(C)C1(CNC(=O)C2CCN(S(=O)(=O)c3cc(Cl)ccc3Cl)CC2)CCCCC1 ?
Shiga inhibitor: inactive; NS1 inh: inactive; Cycloheximide cs: inactive; Pf growth 96h: inactive; Pf growth 48h: inactive

Results for O=S(=O)(c1ccccc1)c1cnc(-c2ccccc2)nc1N1CCCCC1 ?
Shiga inhibitor: inactive; NS1 inh: inactive; Cycloheximide cs: inactive; Pf growth 96h: inconclusive; Pf growth 48h: inconclusive

What do the screens show for `Cc1ccc(NC(=S)C2=C(O)c3sccc3N(C)S2(=O)=O)cc1`?
Shiga inhibitor: inactive; NS1 inh: inactive; Cycloheximide cs: 19; Pf growth 48h: inactive

Results for O=C(c1cc2cc([N+](=O)[O-])ccc2s1)N1CCOCC1 ?
Shiga inhibitor: inactive; Cycloheximide cs: inactive; Pf growth 96h: inactive; Pf growth 48h: inactive

How did O=C1CC(c2ccc(F)cc2)SC(N(c2ccccc2)c2ccccc2)=N1 (centres undefined) do in these assays?
Shiga inhibitor: inactive; NS1 inh: inactive; Cycloheximide cs: inactive; Pf growth 96h: inactive; Pf growth 48h: inactive

What do the screens show for `COc1cc(C(CC(=O)Nc2ccc(Cl)cn2)N2Cc3ccccc3C2=O)cc(OC)c1OC` (centres undefined)?
Shiga inhibitor: inactive; NS1 inh: inactive; Cycloheximide cs: inactive; Pf growth 96h: inactive; Pf growth 48h: inconclusive

How did CCCc1ccc(-c2cc(C(=O)NC3=NCCS3)c3ccccc3n2)cc1 do in these assays?
Shiga inhibitor: 24; NS1 inh: inactive; Cycloheximide cs: 19; Pf growth 96h: inactive; Pf growth 48h: inactive

How did CCSc1nnc(NC(=O)c2csc(C)c2)s1 do in these assays?
Shiga inhibitor: 48.8; NS1 inh: inactive; Cycloheximide cs: 16.9; Pf growth 48h: inactive
